# Data from PubChem BioAssay.
# Active and inactive are the calls of the source.
# What was measured:
# Albumin (Bos taurus) = Albumin (Bos taurus) (UniProt P02769); experiment: compounds binding labelled BSA control protein – biochemical, small-molecule microarray, Alexa647 label, 635/667 nm fluorescence, artefact control for SMM control protein annotation, profiling panel (AID 1118); conditions: BSA-A647 binding, fluorescence 635 nm, higher = more signal;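 further: score merges 667 nm emission intensity and signal-to-noise per printed compound spot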
# Albumin (Bos taurus), sequence (P02769 whole entry, looked up): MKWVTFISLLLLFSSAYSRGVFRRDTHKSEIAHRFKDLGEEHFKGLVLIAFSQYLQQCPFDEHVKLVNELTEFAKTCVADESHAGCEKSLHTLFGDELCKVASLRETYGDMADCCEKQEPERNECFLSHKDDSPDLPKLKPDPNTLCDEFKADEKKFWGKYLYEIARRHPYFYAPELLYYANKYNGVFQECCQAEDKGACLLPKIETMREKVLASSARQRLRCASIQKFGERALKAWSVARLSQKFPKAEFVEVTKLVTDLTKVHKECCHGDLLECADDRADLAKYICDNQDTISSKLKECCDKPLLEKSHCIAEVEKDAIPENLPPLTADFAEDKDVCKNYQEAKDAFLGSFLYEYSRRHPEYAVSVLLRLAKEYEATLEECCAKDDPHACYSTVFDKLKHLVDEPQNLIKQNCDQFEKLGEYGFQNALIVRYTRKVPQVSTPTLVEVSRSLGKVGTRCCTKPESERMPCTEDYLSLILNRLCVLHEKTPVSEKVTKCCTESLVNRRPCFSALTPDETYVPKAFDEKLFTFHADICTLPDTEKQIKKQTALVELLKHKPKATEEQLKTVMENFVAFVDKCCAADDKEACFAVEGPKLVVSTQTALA
# [1] = probe aXIP binding to arrayed compounds – biochemical, NeuroSMM set, 635/667 nm fluorescence, primary screen (AID 1119); conditions: small-molecule microarray, higher = more signal, called active from +8 up or from −8 down;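 further: probe is the protein aXip251-270 applied at 1 µg/mL to compound-printed slides; binding of probe to printed compounds measured as 667 nm fluorescence plus signal to noise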
# [2] = probe aNOTCH3 binding on compound microarray – biochemical, small-molecule microarray, 635/667 nm fluorescence, primary screen (AID 1120); conditions: higher = more signal;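 further: probe is a biotin-tagged antibody raised against NOTCH3 rather than NOTCH3 protein; score merges spot fluorescence near 667 nm with spot signal to noise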
# [3] = probe aNOTCH2 binding on compound microarray – biochemical, small-molecule microarray, 635/667 nm fluorescence, primary screen (AID 1121); conditions: higher = more signal;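 further: score merges feature fluorescence read at 667 nm with its signal to noise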
# [4] = molecular target: Carbonic anhydrase 2 (Homo sapiens) (UniProt P00918); experiment: compounds binding carbonic anhydrase 2 – biochemical, small-molecule microarray, Alexa647-labelled CAII, profiling panel (AID 1122); conditions: CAII-A647 binding fluorescence, higher = more signal
# [5] = COS7 lysate on small-molecule microarray, probe aHis, 635 nm (AID 1123); conditions: COS7 cell lysate, fluorescence, higher = more signal;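 further: z-score combines 667nm fluorescence intensity with signal-to-noise per printed compound spot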
# [6] = probe aLAP1 signal on lysate-treated microarray – cell lysate, small-molecule microarray, COS7 lysate, primary screen (AID 1124); conditions: probe aLAP1, fluorescence, higher = more signal;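 further: lysate comes from COS7 cells expressing LAP1 and is applied at 0.3 µg/mL; score merges spot fluorescence near 667 nm with signal-to-noise over triplicate slides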
# Sam68 (KHDRBS1) = experiment: compounds binding KHDRBS1 protein – biochemical, small-molecule microarray, 635 nm fluorescence, primary screen (AID 1125); conditions: higher = more signal;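 further: score merges 667 nm channel intensity with signal to noise over triplicate slides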
# [7] = system: Chordin-like protein 2 (CHRDL2); experiment: compounds binding chordin-like 2 – biochemical, small-molecule microarray, 635 nm fluorescence, primary screen (AID 1126); conditions: fluorescence 635 nm, higher = more signal;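 further: printed compound slides probed with Chrdl2 protein at 4 µg/mL for 1 h at 4 C; score merges 667 nm emission intensity with signal to noise over three replicate slides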
# [8] = molecular target: Concanavalin-A (Canavalia ensiformis) (UniProt P02866); experiment: compounds binding concanavalin A lectin – biochemical, small-molecule microarray, Alexa647 label, 635 nm, artefact control for SMM control protein annotation, primary screen (AID 1127); conditions: ConA-A647 binding fluorescence, higher = more signal;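 further: z combines 667 nm emission intensity with signal-to-noise across three replicate slides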
# Concanavalin-A (Canavalia ensiformis), sequence (P02866 whole entry, looked up): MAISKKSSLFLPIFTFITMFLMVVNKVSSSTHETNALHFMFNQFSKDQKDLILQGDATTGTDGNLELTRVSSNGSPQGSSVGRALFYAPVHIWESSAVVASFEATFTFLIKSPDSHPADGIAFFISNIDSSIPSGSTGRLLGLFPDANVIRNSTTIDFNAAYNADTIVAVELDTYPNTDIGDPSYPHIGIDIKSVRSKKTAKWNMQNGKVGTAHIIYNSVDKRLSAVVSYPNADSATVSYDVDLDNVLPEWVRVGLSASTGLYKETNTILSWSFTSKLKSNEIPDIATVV
SMILES,composite z-score (Albumin (Bos taurus)),composite Z-score [1],composite z-score [2],composite z-score [3],composite z-score [4],composite z-score [5],composite z-score [6],composite z-score (Sam68 (KHDRBS1)),composite z-score [7],composite z-score [8]
CN(C)C(=O)[C@]1(Cc2ccccc2N=[N+]=[N-])N=C(c2ccc(OCCCO)cc2)O[C@@H]1c1ccccc1CN=[N+]=[N-],0.828,-0.136 (inactive),0.473,-0.0349,0.684,2.53,0.635,1.3,-0.21,0.875
O=C1N(CCS(=O)(=O)c2ccccc2)c2ccccc2[C@H]2OC(c3ccc(OCCCO)cc3)=N[C@@]12CCS(=O)(=O)c1ccccc1,-1.18,1.11 (inactive),0.674,0.445,0.352,2.82,0.226,1.29,1.07,1.16
C=C(COC)C(=O)CC[C@H](OC(=O)c1ccccc1-c1ccccc1C(=O)O)c1ccc(OCCO)cc1,0.369,0.161 (inactive),0.0628,-0.117,0.425,0.276,1.12,1.09,0.498,0.527
CCCCC=C[C@@H](NC(=O)CCc1ccccc1)c1ccccc1,0.585,1.46 (inactive),0.23,0.0409,0.689,2.37,0.785,1.2,0.0782,1.12
C=C(C)[C@@H]1CC=C(C(O)C2C=CC3C(=O)N(C4CCCCC4)C(=O)C3N2Nc2ccc(OC)cc2)CC1 (stereo not given in full),0.902,0.494 (inactive),0.323,-0.141,0.59,2.54,0.273,1.29,0.0811,1.09
COC(=O)[C@@]1(Cc2ccc(OC)cc2)[C@H]2c3cc(C(=O)N4CCCC4)n(CCc4ccc(O)c(OC)c4)c3C[C@H]2CN1C(=O)c1ccccc1,0.952,0.683 (inactive),0.23,0.12,0.742,2.28,0.191,-0.295,-0.508,0.173
O=C1OCCC=C[C@H]2OC34C=CCN(Cn5nnc6ccccc65)C(=O)[C@H]3N(CCCCCO)C(=O)[C@@H]4C12 (stereo not given in full),0.428,0.266 (inactive),-0.193,-0.114,0.87,0.121,0.686,-0.464,-0.579,-1.55
OCc1ccc(-c2cc[n+](Cc3cccc(OC(F)(F)F)c3)cc2)cc1,0.503,0.372 (inactive),0.11,-0.0254,0.894,0.813,1.08,0.981,1.49,1.08
NC(=O)NCC#Cc1ccc2c(c1)[C@]1(C(=O)N2)[C@H](c2ccc(O)cc2)N2[C@H](c3ccccc3)[C@H](c3ccccc3)OC(=O)[C@H]2[C@@H]1C(N)=O,-0.624,0.251 (inactive),-0.279,0.104,0.263,0.409,-0.0995,-0.144,-0.162,-0.608
CCCC=C(CCC)[C@@H](NC(=O)Cc1ccccc1)c1ccc(C(=O)OC)cc1,0.506,0.0119 (inactive),0.934,0.0754,0.405,1.69,0.615,0.844,0.549,0.31
Cc1ccc(C(C)CC(O)C2C=CC3C(=O)N(Cc4ccccc4)C(=O)C3N2n2cnnc2)o1 (stereo not given),1.03,0.391 (inactive),1.3,0.654,0.461,1.7,0.704,1.12,-0.377,1.17
CCC[C@@H]1C[C@@]1(CCC)[C@@H](NC(=O)c1ccco1)c1ccc(Cl)cc1,-0.638,-0.392 (inactive),-0.173,-0.0324,-0.464,-0.241,-0.0117,-1.48,-0.493,-0.517
COC(=O)[C@@]1(Cc2ccccc2N=[N+]=[N-])N=C(c2ccc(OCCCO)cc2)O[C@H]1c1ccccc1,0.371,0.17 (inactive),-0.0377,-0.0563,0.593,1.28,0.156,1.16,-0.608,1.11
C[C@]12C(=O)N(CCCO)[C@@H]3C(=O)N(c4ccc(Cl)cc4)CC=CC31O[C@@H]1/C=C\CCCOC(=O)C12 (stereo not given in full),0.309,0.264 (inactive),-0.305,-0.118,0.883,1.46,0.492,0.518,-1.38,-0.743
